Screening results: PubChem, several laboratories
Shown are actives, neighbours in structure and some others; about 22% of the full set was active somewhere.
CYP2C19 act – cytochrome P450 2C19 (human) activation | recombinant CYP2C19, luciferin-H EGE luminescence; stronger effect = higher value; 0 = fully inhibited enzyme, 1 = untreated enzyme | activation factor at 5 µM | AID 1025 | P33261 | 96,000 tested, under 10 active;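 active = activation factor of at least 2 at 5 µM in the primary screen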;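 note: 0 = wells with 2.5 mM tranylcypromine and 1 = vehicle-only wells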
Target sequence (P33261 whole entry, looked up): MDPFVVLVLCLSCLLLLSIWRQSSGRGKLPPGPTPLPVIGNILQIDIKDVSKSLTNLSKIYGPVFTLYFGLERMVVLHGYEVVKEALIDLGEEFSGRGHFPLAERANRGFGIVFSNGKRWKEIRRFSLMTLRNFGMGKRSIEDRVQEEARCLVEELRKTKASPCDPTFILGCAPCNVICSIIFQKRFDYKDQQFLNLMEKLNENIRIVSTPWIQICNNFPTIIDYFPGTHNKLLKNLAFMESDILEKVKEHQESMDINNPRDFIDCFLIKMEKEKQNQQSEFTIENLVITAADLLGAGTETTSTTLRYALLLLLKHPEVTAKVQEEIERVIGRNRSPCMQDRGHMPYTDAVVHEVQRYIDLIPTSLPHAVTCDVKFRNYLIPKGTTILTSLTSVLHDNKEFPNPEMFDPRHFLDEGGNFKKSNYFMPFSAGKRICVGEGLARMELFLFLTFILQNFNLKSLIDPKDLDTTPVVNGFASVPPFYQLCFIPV
CYP2C9 inhib – blocks human cytochrome P450 2C9; P11712; CYP2C9 Supersomes, luciferin-H conversion, luminescence; inhibition, % at 5 µM; hit rate 20% among 96,000;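 active = blocking of liver enzyme CYP2C9 beyond about 50% at 5 µM, limit read from the data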
CYP2C19 inh – inhibitors of human CYP2C19 | P33261 | CYP2C19 Supersomes, luciferin-H EGE luminescence, 30 min | inhibition, % at 5 µM | hit rate 21% among 96,000 | AID 778;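 active = CYP2C19 inhibition above a set limit at 5 µM in the primary screen, cut at about 50% in these data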;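 note: plate controls were negative control wells for no effect and 2.5 mM tranylcypromine positive control for full effect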
CYP2C9 activ – CYP2C9 (human) activation. P11712. recombinant CYP2C9, luciferin-H conversion, luminescence; stronger effect = higher value; factor 1 = untreated enzyme, 0 = blocked. activation factor at 5 µM. hit rate 1.4% among 96,000;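 active = activation factor of 2 or more for CYP2C9 at a 5 µM dose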;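 note: 0 = sulfaphenazole-blocked wells and 1 = vehicle-only wells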
Measles CPE – protection of cells from measles virus | protection (pct of control), % at 4 µM | AID 841 | hit rate 1.5% among 140,000 | Measles virus-infected cells, CPE protection, absorbance; in the data active = protection mostly above about 24%, no sharp cut-off; inactive = mostly below about 26%
Active calls of the source: *; nt = not tested or not shown.

SMILES	CYP2C19 act	CYP2C9 inhib	CYP2C19 inh	CYP2C9 activ	Measles CPE
COc1ccc(OC)c(NC(=O)C(=O)NCCC2=CCCCC2)c1	nt	nt	nt	nt	4
CC(C)(C)NC(=O)c1cc(C(C)(C)C)c(O)c(C(C)(C)C)c1	nt	nt	nt	nt	5
CCS(=O)(=O)c1ccc2oc(Nc3ccccc3C)nc2c1	0.4	54*	59*	0.5	4
Cc1cc(C)cc(Oc2cc(NC(=O)c3cn(C)nc3C)cc([N+](=O)[O-])c2)c1	0.8	48	24	0.5	27
Cc1cc(C)cc(N2C(=O)CN(Cc3sccc3C)C2=S)c1	nt	nt	nt	nt	46*
Cc1ccc(S(=O)(=O)NNC(=O)c2sccc2-n2cccc2)cc1	0.7	24	31	0.8	20
COC(=O)c1sc(NC(=O)c2ccc(Cn3cc(Cl)cn3)o2)c(C#N)c1C	0.5	75*	47	0.3	6
C=CCn1c(CCNC(=O)c2ccc(Cl)c(Cl)c2)nnc1SCCOc1ccc(OC)cc1	0.6	60*	43	0.4	8
O=C(CCCn1c(=S)[nH]c2ccccc2c1=O)N1CCN(c2cccc(Cl)c2)CC1	1.1	-3	-12	1	59*
CCOC(=O)c1ccc(NS(=O)(=O)c2ccc(SC)cc2)cc1	1	46	0	0.5	11
O=S(=O)(Nc1ccc2c(c1)OCO2)c1cccs1	0.1	66*	91*	0.3	38
CCn1cc(CNC(=O)c2c(-c3c(Cl)cccc3Cl)noc2C)c(C)n1	nt	nt	nt	nt	3
CC(C)OC(=O)c1cccnc1SCc1cc(=O)n2ccccc2n1	0.7	52*	32	0.5	5
COc1ccc(-n2nnc3c(=O)n(Cc4cc(C)ccc4C)cnc32)cc1	0.6	72*	36	0.3	11
O=C(Nc1cccc(-c2cn3cccnc3n2)c1)c1ccc2c(c1)OCO2	0.9	60*	10	0.4	8
C=CCOCCN1C(=O)C2C(c3ccccc3)C=CC(c3ccccc3)C2C1=O (centres undefined)	0.3	40	66*	0.6	7
CC(=O)OCCN(Cc1ccccc1)Cc1ccc2c(c1)OCO2	0	84*	99*	0.2	3
COc1cc(C(=O)NC(=S)Nc2ccc([N+](=O)[O-])cc2)cc(OC)c1OC	nt	nt	nt	nt	8
Cc1cccc(C(=O)N2CCN(c3ccc([N+](=O)[O-])c(NCc4ccco4)c3)CC2)c1	0.2	78*	78*	0.2	7
Cc1ccc(OC2=NS(=O)(=O)c3ccccc32)cc1	1.2	4	-18	1	28*
CCOC(=O)C1CCCN(C(=O)CC(c2ccccc2)c2ccccc2)C1 (centres undefined)	nt	nt	nt	nt	1
Cn1c2c(c(=O)n(C)c1=O)[C@@]1(C(=O)Nc3ccccc31)C(C#N)=C(N)O2	nt	nt	nt	nt	5
O=c1c2ccccc2nnn1CSc1nnc2ccccn12	0.5	-9	48	1.1	4
CCCC(=O)C1C(=O)CC(CC(C)SCC)CC1=O (centres undefined)	0.8	28	16	0.7	3
COc1nc2ccccc2c(=O)n1OCC(C)C	0.2	19	82*	0.8	8
SMILES	CYP2C19 act	CYP2C9 inhib	CYP2C19 inh	CYP2C9 activ	Measles CPE
CCCNS(=O)(=O)c1ccc(OCC(=O)OC)cc1	0.5	56*	53*	0.4	39*
CCN(CC)c1ccc(NC(=O)c2cccc(F)c2)c(C)c1	1	-92	4	1.9	2
CCOC(=O)c1c(NC(=O)CN2CCOCC2)sc2c1CC(C)(C)OC2	0.5	74*	50	0.3	13
O=C(Cn1cc2c(n1)CCCC2)NCCCN1CCN(c2ccccc2F)CC1	0.8	-7	20	1.1	10
COC(=O)CNc1nc(-c2ccncc2)nc2ccccc12	0.4	84*	56*	0.2	4
CCCNC(=O)C1=C(C)C(=O)OC12CCC(C)CC2 (centres undefined)	0.5	15	52*	0.9	7
COc1ccc(C2CC(c3cccc(OC)c3OC)n3nnnc3N2)cc1 (centres undefined)	0	65*	96*	0.3	4
c1ccc(-c2onc3cc4c(cc23)OCCO4)cc1	0.5	54*	50*	0.5	1
Cc1cccc(C)c1OCc1nnc(SCC(=O)Nc2ccccc2F)o1	0.9	59*	13	0.4	12
C=CCNc1ncnc2c1[nH]c1ccccc12	0.7	28	33	0.7	13
O=C(CSc1cccc[n+]1[O-])c1cc2ccccc2o1	0.9	-5	7	1.1	12
COc1c2c(nc3occc13)C(CC=C(C)C)(OC)C(OC(C)=O)CC2 (centres undefined)	nt	nt	nt	nt	13
CCOC(=O)c1cccc(NC(=O)c2ccc(N(C)C)cc2)c1	nt	nt	nt	nt	5
O=C(COC(=O)C1CCN(S(=O)(=O)c2ccccc2)CC1)NC(=O)c1ccc(OC(F)F)cc1	nt	nt	nt	nt	23
COc1ccc(-c2nc(C#N)c(NCCCN(C)C)o2)cc1OC	1	-1	-2	1	15
CCOc1ccc(CNC(=O)NS(=O)(=O)c2ccc(OC)cc2)cc1	1.1	2	-8	1	33
O=C1c2ccccc2C(Nc2ccc(Cl)cc2)N1CCN1CCOCC1 (centres undefined)	0.2	6	75*	0.9	28
NC(=O)C1CCN(C(=O)CSc2nc3ccccc3s2)CC1	0.9	23	8	0.8	5
O=C(CSCc1nc2ccccc2[nH]1)Nc1ccc2ccccc2c1	0.7	58*	32	0.4	4
Cc1nn(Cc2cccc(C(=O)N3CCCC(C)C3)c2)c(C)c1[N+](=O)[O-] (centres undefined)	nt	nt	nt	nt	4
COC(=O)CCNS(=O)(=O)c1ccc2ccccc2c1	nt	nt	nt	nt	17
CC1(C)CCCC(C)(C)N1CC(O)COCCOc1ccc(Br)cc1 (centres undefined)	nt	nt	nt	nt	13
Cc1cc(NC(=O)CCC(=O)N(c2ccc(F)cc2)C(C(=O)NC2CCCC2)c2ccncc2)no1 (centres undefined)	0.5	30	48	0.7	38
CC(C)OC(=O)CSc1nnnn1-c1ccc2c(c1)OCCO2	0.3	-22	75*	1.2	6
CCCCNC(=O)c1cc2c(=O)n3cccc(C)c3nc2n(CCN2CCOCC2)c1=N	1.1	9	-6	0.9	19
O=C(Cn1c(=O)oc2cc(S(=O)(=O)N3CCCC3)ccc21)NC1CCCc2ccccc21 (centres undefined)	0.9	58*	12	0.4	4
COc1ccc(C(Cl)=C(c2ccc(OC)cc2)c2ccc(OC)cc2)cc1	nt	nt	nt	nt	2
CCC(=O)N(Cc1cc2cc(C)c(C)cc2[nH]c1=O)C1CCCCC1	0.2	69*	81*	0.3	1
CN(Cc1ccccc1)C(=O)Cn1c(=O)oc2cc(S(=O)(=O)N3CCCC3)ccc21	1	65*	-1	0.3	21
